Measurements: PubChem BioAssay (NCI)
“And” between values parts separate entries of the source, which are not always exact repeats. Identical values can stand only once. Compounds without any hit were thinned out: in the full panel of roughly 79,000, 15% have a hit. Unmarked numbers belong to inactive results. Rule as the data show it: active = growth inhibition above about 70%; inactive = the rest.

Test: NCI Yeast Anticancer Drug Screen. Data for the mec2-1 strain (AID 157)
Settings: S. cerevisiae mec2-1 strain, stronger effect = higher value; at 50.0 µM unless noted
In short: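 Each compound was tested on mec2-1 yeast, a strain altered in DNA damage repair or cell cycle control. Growth inhibition is reported relative to vehicle.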

Row | Compound | growth inhibition
1 | O=C(O)c1ccccc1SSc1ccccc1C(=O)O | 16.4% and -6.5%
2 | CCCCCCCSCC(=O)OCC | -19.8%
3 | CCc1ccc(O)cc1O | -12.9%
4 | CCCCCCCCCCCCCCCCC(C#N)C(=O)O (stereo not given) | 0.95%
5 | O=C1CCCC/C1=C/C=C/c1ccccc1 | 21.8%
6 | CC1(C)CC(=O)C(/C=N/C(=S)Nc2ccc(S(N)(=O)=O)cc2)=C(O)C1 | -68.5%
7 | CC(=O)OCC(OC(C)=O)C(OC(C)=O)C(OC(C)=O)C(OC(C)=O)C(=O)NC1CCc2ccccc2C1 (stereo not given) | 2.6%
8 | O=c1[nH][nH]c(=O)c2c([N+](=O)[O-])cccc12 | -8.6%
9 | COc1ccccc1OC(=O)c1ccccc1 | 7.4%
10 | Cc1nc(N)c(N)c(=O)[nH]1 | -1.35%
11 | C=CCC(O)CCCCC (stereo not given) | -22.8%
12 | OC1COC(OCc2ccccc2)C(O)C1O (stereo not given) | -25.7% and -19.6%
13 | COc1ccc(-c2cc(=O)c3c(O)c(O)c(OC)cc3o2)cc1O | -28.6%
14 | CCCCC(C(=O)O)N(C)C (stereo not given) | -11.3%
15 | CCCCCCN(CCCCCC)CC(O)c1cc(-c2ccc(Cl)cc2)nc2c(Cl)cccc12 (stereo not given) | -8.05%

Test: NCI Yeast Anticancer Drug Screen. Data for the sgs1 mgt1 strain (AID 161);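 also: 0% = growth of cultures given vehicle only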
Settings: S. cerevisiae sgs1 mgt1 strain, stronger effect = higher value; at 50.0 µM unless noted
In short: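 Genetically altered yeast, compound exposure, growth inhibition relative to vehicle.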

Row | Compound | growth inhibition
16 | O=c1[nH]c2[nH]c(=S)[nH]c(=O)c2[nH]1 | -8.5%
17 | CC(C)N(C(=O)c1ccccc1O)C(C)C | 6.55%
18 | [N-]=[N+]=NC1(N=[N+]=[N-])C(=O)Nc2ccccc2C1=O (stereo not given) | 2.55%
19 | COc1ccc(N2CC[N+](c3ccc(N(C)C)cc3)=C2C2=[N+](c3ccc(N(C)C)cc3)CCN2c2ccc(OC)cc2)cc1 | -17.4%
20 | O=c1oc(-c2ccccc2CCl)nc2ccccc12 | 15.8%
21 | COC1OC(COC(=O)NCCCCC(=O)C(F)(F)F)C(O)C(O)C1O (stereo not given) | -0.5%
22 | NC(CSCCB(O)O)C(=O)O (stereo not given) | -6.5%
23 | Cc1ccc(C(=O)O)c(/C=C2\Cc3cc(C)cc(C)c3C2=O)c1 | 24.6%
24 | CC(CCO)CCCO (stereo not given) | 7.35%
25 | Cc1ccc2sccc(=O)c2c1 | -8.95%
26 | [O-][N+](=Nc1ccc2c(c1)Cc1ccccc1-2)c1ccc2c(c1)Cc1ccccc1-2 | 25.1%
27 | FC(F)(F)c1ccc2ccc3ccc(Cl)cc3c2c1 | -4.3%
28 | O=C(NO)c1ccccc1 | 11.6%
29 | COC(=O)c1cc(C)n(C)c(=O)c1CN | -8.6%
30 | Cc1nc(-c2ccc(N=Cc3ccc(N4CCC5(CCCCC5)CC4)cc3)cc2)cs1 | 15.7%
31 | Cc1ccc(S(=O)(=O)NC(CCC(=O)N2CCOCC2)C(=O)O)cc1 (stereo not given) | 7.15%
32 | O=C(Oc1ccc(Cl)cc1)c1ccc([N+](=O)[O-])cc1 | 9.9%
33 | O=[N+]([O-])c1ccc(N(CCO)CCO)cc1 | -1.75%
34 | Cn1c([N+](=O)[O-])cnc1CSc1nc(-c2ccccc2)no1 | 33.8%
35 | CCOc1nc(=O)n(C2OC(CO)C(O)C2O)s1 (stereo not given) | -3.7%

Row | Compound | growth inhibition
36 | O=C(c1ccccc1)C1(c2ccccc2)OC1(C(=O)c1ccccc1)c1ccccc1 (stereo not given) | 7.5%
37 | FC(F)(F)COP1(OCC(F)(F)F)=NP(OCC(F)(F)F)(OCC(F)(F)F)=NP(OCC(F)(F)F)(OCC(F)(F)F)=N1 | -5.15%
38 | O=C(O)c1nc2cn1/C=C\C=NCC1=CN3C=CC=NC3(C(=O)O)N1C2 (stereo not given) | -12.4%
39 | CCC(=O)C(C)=O | 13.1%
40 | CCN(CC)C(=O)c1cc(OC)c(C(=O)N(CC)CC)cc1OC | 4.15%
41 | O=C(O)c1ccccc1SSc1ccccc1C(=O)O | -6.6% and 3.3%
42 | CCCCCCCSCC(=O)OCC | -22.5%
43 | CCc1ccc(O)cc1O | -43.1%
44 | CCCCCCCCCCCCCCCCC(C#N)C(=O)O (stereo not given) | -18.2%
45 | O=C1CCCC/C1=C/C=C/c1ccccc1 | 23.1%
46 | CC1(C)CC(=O)C(/C=N/C(=S)Nc2ccc(S(N)(=O)=O)cc2)=C(O)C1 | -23.8%
47 | CC(=O)OCC(OC(C)=O)C(OC(C)=O)C(OC(C)=O)C(OC(C)=O)C(=O)NC1CCc2ccccc2C1 (stereo not given) | 13.6%
48 | O=c1[nH][nH]c(=O)c2c([N+](=O)[O-])cccc12 | -3.8%
49 | COc1ccccc1OC(=O)c1ccccc1 | -22.8%
50 | Cc1nc(N)c(N)c(=O)[nH]1 | -1.75%
51 | C=CCC(O)CCCCC (stereo not given) | 15.8%
52 | OC1COC(OCc2ccccc2)C(O)C1O (stereo not given) | -18.1% and -11.5%
53 | COc1ccc(-c2cc(=O)c3c(O)c(O)c(OC)cc3o2)cc1O | -55.9%
54 | CCCCC(C(=O)O)N(C)C (stereo not given) | -5.8%
55 | CCCCCCN(CCCCCC)CC(O)c1cc(-c2ccc(Cl)cc2)nc2c(Cl)cccc12 (stereo not given) | 18.4%
